Data published in the supplement of paper PMC4166925.
± gives the standard deviation of the averaged measurements. The full ranking holds about 33,000 sequences; the median of “E-score (dimensionless, -0.5 to 0.5)” is about -0.049, and the highest 2% start at about 0.37. Only a selection was taken, and the highest values are over-represented in it overall.

test system: T1, PmTbr T-box DNA-binding domain (GST fusion); assay: PBM E-score of 8-mer (E-score (dimensionless, -0.5 to 0.5)); Tbr is Tbrain of the sea star Patiria miniata (Pm) or the sea urchin Strongylocentrotus purpuratus (Sp); higher = stronger binding preference; settings: the construct has about 5 more residues each side
T1 sequence: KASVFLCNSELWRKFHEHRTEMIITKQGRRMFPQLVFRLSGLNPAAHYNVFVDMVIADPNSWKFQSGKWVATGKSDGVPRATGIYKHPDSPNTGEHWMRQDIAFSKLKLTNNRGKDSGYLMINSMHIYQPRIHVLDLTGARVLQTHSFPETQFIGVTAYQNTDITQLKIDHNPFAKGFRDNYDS
In short: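 Universal Agilent oligonucleotide arrays, made double-stranded by primer extension, were incubated with 200 nM GST-fused Tbr T-box DNA-binding domain in PBS (pH 7.5). The protein was expressed in BL21 E. coli at 20 °C and purified by glutathione affinity chromatography. After scanning and quantification, the Universal PBM Analysis Suite assigned an enrichment E-score to each ungapped 8-mer, averaged over duplicate arrays.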

Sequence | PBM E-score of 8-mer
CGCACTAG | 0.167 ± 0.021
TAGTGAAA | 0.144 ± 0.048
AGAGTTGC | 0.0099 ± 0.0045
AACCTCCG | 0.0421 ± 0.042
TCCTCACA | 0.3327 ± 0.0011
ACCTGTGC | 0.0647 ± 0.0069
CACCTTGC | 0.4191 ± 0.0029
CACTAGGG | -0.15 ± 0.031
CCATTAAC | 0.0966 ± 0.0036
ATGTGTCA | 0.4653 ± 0.0037
CTGTTAGA | 0.118 ± 0.0087
GCGCGAAC | 0.411 ± 0.017
AGCACCTA | 0.435 ± 0.00088
AGCAACAG | 0.0636 ± 0.029
CTGGCACC | 0.411 ± 0.018
AGTTACCC | -0.0906 ± 0.018
GTCTCTCA | 0.0943 ± 0.0041
AAGTTTCT | 0.101 ± 0.091
CAGACCTG | -0.0919 ± 0.036
ATCACATC | 0.195 ± 0.058
CCTAACAG | 0.128 ± 0.033
GGCCTGAC | -0.103 ± 0.02
ATGTGCGA | 0.4691 ± 0.0032
ACCCATAT | 0.0957 ± 0.013
CTTGACAC | 0.43 ± 0.023

Sequence | PBM E-score of 8-mer
CCGCGCGA | 0.226 ± 0.0095
AGTGTTTC | 0.134 ± 0.066
CGGCGTCA | 0.219 ± 0.03
ACGTGTGA | 0.4818 ± 0.0022
AGGTGATC | 0.219 ± 0.0025
GCACCTAC | 0.382 ± 0.0042
GACTTGGA | -0.167 ± 0.064
GCACTTAC | 0.178 ± 0.015
CTCCATCA | 0.123 ± 0.077
ATCACAGG | 0.195 ± 0.099
ACGTTCAC | 0.227 ± 0.06
ACTTGTAA | 0.0472 ± 0.082
TAGTGCAA | 0.267 ± 0.055
CCATGGCC | -0.263 ± 0.011
GCTTGCCC | -0.245 ± 0.0072
AACCTACG | -0.21 ± 0.0028
ATTGTGAG | 0.2213 ± 0.00029
CACGGGTC | 0.0871 ± 0.051
CCTGGAAA | -0.133 ± 0.014
ATTGCGCG | 0.0393 ± 0.076
AGAGGGTC | -0.202 ± 0.011
GGGTGATA | 0.368 ± 0.0085
TTAAGAAA | -0.165 ± 0.066
CGTGCGAG | 0.358 ± 0.018
CTTAGCGA | 0.184 ± 0.025

Sequence | PBM E-score of 8-mer
GAGGAATA | -0.274 ± 0.02
CAGTGTTC | -0.0572 ± 0.047
ATTGGCAC | 0.385 ± 0.0064
GACACCAA | 0.345 ± 0.0047
TTCGCGAA | 0.3702 ± 0.0034
GATGGCCC | -0.138 ± 0.0089
AGTCACAT | 0.11 ± 0.058
CACCTATC | 0.399 ± 0.0088
ATAAGGTC | -0.146 ± 0.021
GATATAAC | 0.115 ± 0.0035
ATGTGTGA | 0.4845 ± 0.00059
AACGCCTT | 0.3747 ± 0.00064
CAACACTA | 0.323 ± 0.04
GTAGGTTA | -0.189 ± 0.025
CAAATTCG | 0.0471 ± 0.029
AAAGGCAC | -0.0325 ± 0.013
GCGTGTCA | 0.276 ± 0.034
TCAAGAAA | -0.17 ± 0.11
CTGGTGTC | 0.341 ± 0.023
TAATGCGA | 0.0983 ± 0.054
GTCACCGA | 0.127 ± 0.041
GGCTCGCA | 0.136 ± 0.053
ATGTCAGC | 0.00315 ± 0.0099
AGGTTGTG | 0.16 ± 0.052
AGTGTGAC | 0.467 ± 0.0075

Sequence | PBM E-score of 8-mer
ACGTGTCC | 0.0892 ± 0.034
ATGAGGTC | -0.00428 ± 0.033
CGGTGTGC | 0 ± 0.12
ACGCTAAC | 0.257 ± 0.056
ATTAGCAC | 0.417 ± 0.016
CACGGTCG | 0.0491 ± 0.014
GTGTCGAA | 0.38248 ± 9.9e-05
AGTGCTTC | -0.15 ± 0.097
GGTCGCAA | 0.205 ± 0.0044
AAGGTTTG | -0.16 ± 0.015
ACTTCTCC | -0.0311 ± 0.0014
GGTGTCGA | 0.461 ± 0.0086
CCCGCACC | 0.3 ± 0.031
ATACCTGG | 0.139 ± 0.025
CGGGGTTA | -0.195 ± 0.071
GACGATCC | -0.0686 ± 0.12
GGACTTGA | -0.145 ± 0.015
CAATAGCG | 0.118 ± 0.13
ACACGTGT | 0.403 ± 0.023
CAGAGGCA | -0.215 ± 0.071
AGTTGACG | 0.153 ± 0.053
AACATGAT | -0.0409 ± 0.098
CGCGCGAG | 0.27 ± 0.023
AAGGTGCT | 0.441 ± 0.0066
GGTGTCAA | 0.474 ± 0.0055

Sequence | PBM E-score of 8-mer
GGTGAGGA | 0.364 ± 0.018
GGGCGAGA | 0.194 ± 0.052
ATGTGTCC | 0.0956 ± 0.026
ACTGATCG | -0.0574 ± 0.0033
GGTTCTTA | -0.0403 ± 0.11
GTGATTGA | 0.125 ± 0.042
CAGTCCTC | -0.118 ± 0.032
AGATGTCC | -0.322 ± 0.016
CGTGACAA | 0.407 ± 0.025
GCGCGTGA | 0.322 ± 0.0044
ACTAAACT | -0.221 ± 0.1
ATTAACAA | 0.173 ± 0.14
ACTTGGAA | -0.1519 ± 0.00037
ACTCGCAC | 0.4 ± 0.0077
ACCATGGC | -0.0471 ± 0.08
AAAGGTCA | -0.303 ± 0.043
GAAGTGCC | 0.263 ± 0.019
ACACGTTG | 0.374 ± 0.0049
CAAGGTGC | 0.4331 ± 0.00078
GGAAGCAC | -0.23 ± 0.015
AAAAGTGT | 0.413 ± 0.015
GATAGCAA | 0.202 ± 0.052
GCTTTACC | -0.126 ± 0.066
ATGGGCTC | -0.154 ± 0.16
ACCTCTTG | 0.138 ± 0.027

Sequence | PBM E-score of 8-mer
AGTGGAAT | -0.0212 ± 0.05
TCTTAGCA | 0.2 ± 0.017
GGTAAACC | 0.131 ± 0.039
AATCACAG | 0.0723 ± 0.038
CACCTTTA | 0.404 ± 0.013
AAGGGTGT | 0.399 ± 0.018
AAGTGCGC | 0.138 ± 0.026
CCCTAATA | -0.219 ± 0.027
AGGTGCGC | 0.293 ± 0.023
GGCGAACA | 0.0467 ± 0.018
ATCACTTA | 0.194 ± 0.042
GTATCCAC | 0.0223 ± 0.03
CGACGGGA | -0.129 ± 0.036
AAGAGGTA | -0.158 ± 0.021
GACTGACA | 0.142 ± 0.069
AAAGTGGT | 0.106 ± 0.042
AGGTTTGG | -0.19 ± 0.043
CAAGTTGA | 0.116 ± 0.0034
CCAACACC | 0.443 ± 0.011
GCATGTAA | -0.124 ± 0.0041
ATTAGGGG | -0.208 ± 0.071
CCGGTTGC | -0.0645 ± 0.0032
CGGAGTCC | -0.183 ± 0.043
AGTGGCAA | 0.304 ± 0.039
CGTGCGAA | 0.448 ± 0.0091

Sequence | PBM E-score of 8-mer
CCCAACAA | 0.0135 ± 0.11
GACCTTAA | -0.136 ± 0.0073
ATAGGGGG | -0.0469 ± 0.086
CACCTAGG | 0.436 ± 0.01
CTCGTCAA | 0.141 ± 0.04
CGAGGGAG | -0.0838 ± 0.048
AAAGTGTG | 0.435 ± 0.012
AACACTCG | 0.237 ± 0.037
ATGTGCGG | 0.0803 ± 0.028
ATCAGGTA | -0.0936 ± 0.033
GGACACCA | 0.0777 ± 0.029
ATTGTCGA | 0.0764 ± 0.052
TCTTCCCA | 0.114 ± 0.031
CCCCTCCG | 0.137 ± 0.019
GAACGACA | 0.106 ± 0.025
CGAAGCCG | 0.155 ± 0.06
TCGAAGCA | -0.141 ± 0.0046
CAACACGA | 0.161 ± 0.015
GCACCTTA | 0.4187 ± 0.0021
AGCACCTC | 0.4279 ± 0.0012
ACAACACG | 0.251 ± 0.017
TCACCCGA | 0.0689 ± 0.025
